This note sets out measurements from PubChem BioAssay AID743461 (Broad Institute, 2014).

Molecules are shown by their SMILES. Some of the results follow. Active and inactive are the calls of the source.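 Rule for the calls: active = fitted dose curve reaching 40% activity at or below the highest valid dose tested; inconclusive = flat fit between 30% and 70%, or an unusable fit; inactive = the rest.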

The assay can be described thus: COX5a mRNA reduction in C2C12 myotubes – cell-based, RT-qPCR, cherry-picked samples, dose response (AID 743461). The note with it: C2C12 myotubes PGC-1a adenovirus, at 0.0285 µM.

On to `N#Cc1ccc(-c2ccc(C3[C@@H]4CN(S(=O)(=O)c5ccc(F)cc5)C[C@H]3N4)cc2)cc1` (stereo partly specified), for which the maximal activity is -35.2% (inactive).
